PubChem BioAssay (NCATS)
Records with an inconclusive call do not appear. A number with no mark means an inactive call. Active and inactive are the calls of the source. Calls come from the whole dose curve; as a rule, active = well fitted activation curve with a large enough effect; inconclusive = small, poorly fitted or top-dose-only effect; inactive = flat fitted curve, though single readings scatter.

Assay: Validation screen for small molecules that induce DNA re-replication in MCF 10A normal breast cells (AID 463097); note: nearly all actives have a fitted effect of over 60% in size; for re-replication induction: 0% is about no effect
Conditions: MCF 10A cells, DNA re-replication phenotype imaging; series mostly up to 46.1 µM; re-replication induction: at the top concentration
Source text: NIH Molecular Libraries Probe Production Network [MLPCN]
NIH Chemical Genomics Center [NCGC]
Assay Provider: Melvin DePamphilis, NICHD, NIH
Eukaryotic cells normally restrict genome duplication to once per cell division. When this process is aberrant, DNA re-replication occurs when cells reinitiate DNA replication before the first round of replication is complete. DNA re-replication induces the DNA damage response, arrests cell proliferation, and triggers apoptosis. The cell cycle components cyclin A, Cdt-1, Cdc6 and geminin are critical regulators of this process and their misregulation results in DNA re-replication in normal and cancer cells. To identify compounds that induce re-replication in normal cells, an image-based assay was used to measure DNA content of nuclei, as detected by the fluorescent DNA binding dye, Hoechst. Cell nuclei were imaged by a fluorescence scanning plate imager and compounds that induce DNA re-replication were identified by the increase of nuclei with elevated fluorescence intensity.
For screening, 250 cells in 5 uL/well were dispensed into black clear 1536-well plates (Aurora) using a solenoid-based dispenser. Following transfer of 23 nL compound or DMSO vehicle by a pin tool, the plates were incubated 48 hr at 37 C and 5% CO2. After addition of 1 uL/well Hoescht stain, the plates were incubated 40 min at 37 C, 5% CO2 and total intensity of fluorescent objects (nuclei) were enumerated by an Acumen Explorer Ex3 (TTP LabTech) fluorescence scanning plate imager (405 nm excitation, 500-530 nm emission).
Keywords: NIH Roadmap, MLPCN, MLI, MLSMR, qHTS, NCGC, DNA replication, cancer
Potency is the fitted concentration of half-maximal effect.

Structure (SMILES) | re-replication induction [%] | Potency
O=C(O)Cc1ccc(O)c(O)c1 | 6.98 | –
CSC(N)=NCCC[C@H](N)C(=O)O | 1.15 | –
N=S(=O)(O)Cc1noc2ccccc12 | -0.789 | –
CCn1c(=O)[nH]c2cc(Cl)c(Cl)cc21 | 1.21 | –
NC1(C(=O)O)CCCCC1 | -0.612 | –
NOCC(=O)O | 1.91 | –
COc1cc2c(CCNC(C)=O)c[nH]c2cc1O | -4.43 | –
CCCCCC(O)CCCC(=O)O (stereo not given) | -1.2 | –
CN(C)CCC(c1ccc(Br)cc1)c1ccccn1 (stereo not given) | 3.74 | –
C=C1C(=O)O[C@@H]2[C@H]3O[C@]3(C)CCC=C(C)CC[C@@H]12 | – | 14.1 µM (active)
COc1cc(C(O)C(=O)O)ccc1O (stereo not given) | 3.93 | –
O=[N+]([O-])c1cccc2cn[nH]c12 | -4.65 | –
O=C(c1ccc2c(c1)OCCO2)N1CCCCC1 | 1.9 | –
C[C@@]1(C2CCCC2)Cc2cc(OCC(=O)O)c(Cl)c(Cl)c2C1=O | 1.3 | –
OC[C@H]1O[C@@H](n2cnc3cncnc32)[C@H](O)[C@@H]1O | -0.262 | –
NC(=O)c1cc[n+](CC2=C(C(=O)O)N3C(=O)[C@@H](NC(=O)[C@@H](c4ccccc4)S(=O)(=O)[O-])[C@H]3SC2)cc1 | -2.64 | –
O=C(O)CCC(=O)N1CCCC1C(=O)O (stereo not given) | 0.827 | –
CC(=O)N[C@@H](Cc1c[nH]c2ccccc12)C(=O)OCc1cc(C(F)(F)F)cc(C(F)(F)F)c1 | 22.2 | –
COC(=O)C(C)(N)Cc1ccc(O)cc1 (stereo not given) | -8.13 | –
CC(N)=O | -2.24 | –

Structure (SMILES) | re-replication induction [%] | Potency
CN1C2CCC1CC(OC(c1ccccc1)c1ccccc1)C2 (stereo not given) | -2.67 | –
O=c1[nH]c(=O)c2nc3ccccc3nc2[nH]1 | 6.22 | –
CN1CCC2(CCN3CCc4c(oc5ccccc45)C3C2)N(C)C1=O (stereo not given) | -0.43 | –
COc1cc(N)c(Cl)cc1C(=O)OCCN1CCCCC1 | -0.0476 | –
CC(N)=NCCCC[C@@H](N)C(=O)O | -2 | –
C#CCn1c(=O)c2c(ncn2C)n(C)c1=O | -2.23 | –
CC1=C(/C=C/C(C)=C/C=C/C(C)=C\C(=O)O)C(C)(C)CCC1 | -1.76 | –
C=C(C)C1CC=C(C(=O)O)CC1 (stereo not given) | 3.83 | –
COc1ccccc1N1CCN(CCN(C(=O)c2ccc(F)cc2)c2ccccn2)CC1 | -0.271 | –
O=C1C2C=CC=CC2=NC(=S)N1CCN1CCC(=C(c2ccc(F)cc2)c2ccc(F)cc2)CC1 (stereo not given) | – | 7.08 µM (active)
c1ccc(CN2CCC3(CCCc4ccccc43)CC2)cc1 | 9.93 | –
NC1CONC1=O (stereo not given) | -1.36 | –
O[Si](CCCN1CCCCC1)(c1ccc(F)cc1)C1CCCCC1 (stereo not given) | 9.51 | –
O=c1ccc2c(OCCCCc3ccccc3)c3ccoc3cc2o1 | 13.1 | –
CSC(=N)N | -2.67 | –
NCC(O)c1ccc(O)c(O)c1 (stereo not given) | -5.69 | –
COc1ccc(C(=O)NCc2cccnc2)cc1C(=O)NCc1cccnc1 | -2.46 | –
NC(N)=NC(N)=Nc1ccccc1 | -1.69 | –
COCc1nc2c([nH]1)c(=O)n(C)c(=O)n2CC(C)C | 2.62 | –
CNc1cc(NS(=O)(=O)c2ccc(N)cc2)nc(NC)n1 | -0.0826 | –
